Measured values as given in PubChem BioAssay AID651724 (National Center for Advancing Translational Sciences (NCATS), 2012).
Screen size: about 340,000 compounds; about 1,700 (0.5%) were called active. Another 2% or so got no clear call; they are omitted. This excerpt belongs to a sample that is enriched for actives. Values without a mark were called inactive. Cut-off read from the data, not from the text of the source: active = activity change below about -65%; inconclusive = mostly about -30% to -63%; inactive = weaker than that.

system: CtBP / adenovirus E1A interaction (AlphaScreen); test: qHTS Assay for Inhibitors of the CtBP/E1A Interaction; settings: AlphaScreen GST-E1A/His-CtBP binding, 1536-well; active compounds read low
How it was run: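 Homogeneous bead-based format: GST-tagged E1A captured on glutathione donor beads, His-tagged CtBP on nickel acceptor beads; compounds precede bead addition by 2 h at 37 °C.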
% is set by controls: 0 for no effect and ±100 for the full control effect.

SMILES | activity change
CCN(CC)CCCN=Cc1c(O)n(-c2ccc(C)cc2)c(=O)c2ccccc12 | -3%
CCCCOCCCNC(=O)C[C@@H]1C[C@@]2(C(=O)OC)CCCCC=C2N(CCC2=CCCCC2)C1=O | -1.56%
CCOC(=O)[C@]12CCCC=C1N(Cc1ccc3c(c1)OCO3)C(=O)[C@H](CC(=O)NCc1cccs1)C2 | -17.2%
COc1ccc(Cl)cc1-c1cc(C(=O)Nc2cc(OC)c(OC)c(OC)c2)[nH]n1 | 4%
Cc1cc(NC(=O)CSc2nnc(-c3ccc(Cl)s3)o2)no1 | -93.2% (active)
Cc1c2cnn(CC(=O)NCc3ccccn3)c(=O)c2c(C)n1Cc1ccc(Cl)cc1 | -67.4% (active)
COc1ccc(/C=N/Nc2ncnc3sc4c(c23)CCCC4)cc1O | -87.1% (active)
Cc1ccc(S(=O)(=O)N2CCCCC2)cc1NC(=O)CCNC(=O)c1ccccc1Cl | 2%
O=C(NC1CCCCC1)C(c1cc2ccccc2o1)n1c(=O)c(-c2ccco2)nc2ccccc21 (stereo not given) | 6.62%
CC(C)(C)Cc1c(C2CCCCC2)nc2ccc(Br)cn12 | 10.7%
Clc1cccc(Cc2c(-c3cccc(Cl)c3)nc3ccc(Cl)cn23)c1 | 0.333%
Cc1cccc(C)c1NC(=O)CN1CCN(c2ccc(F)cc2)CC1 | -4.18%
CC(C)c1c(C(=O)N/N=C/c2ccccc2C(=O)O)nnn1-c1nonc1N | 18.7%
COC(=O)C1=CN(c2c(C)cc(C)cc2C)C(N)=C(C#N)C1c1cccc(F)c1 (stereo not given) | 3.08%
COc1ccc(CC(=O)N/N=C(\C)c2ccccn2)cc1 | -73.3% (active)
Cc1ccc(C(=O)N/C(=C\c2cccs2)C(=O)NCCc2ccccn2)cc1C | -19.9%
Cc1ccc(Nc2cc(C)nc3c(C)ccc([N+](=O)[O-])c23)cc1 | -66.7% (active)
CC1(C)OC(=O)C2=C(C[C@@H](C3CC3)O[C@H]2CCc2cccc(Cl)c2)O1 | 11.1%
CN(C)CCNC(=O)c1ccc(-c2cn3c(-c4ccc(Oc5ccccc5)cc4)cnc3cn2)cc1 | -7.14%
CCOc1cccc(/C=N/N2C(=O)CSC2=S)c1O | -92.9% (active)
COCCCNC(=O)c1cccc2c(-c3ccc(O)c(OC)c3)coc12 | -18.4%
CC(=O)Nc1cc(-c2ccccc2F)cn2c(-c3cccc(C(F)(F)F)c3)cnc12 | -8.33%
CCOC(=O)c1cc(-c2sc(NC(=O)c3ccccc3)nc2C)n(-c2ccc(Br)cc2)n1 | 0%

SMILES | activity change
Oc1ccc(N=Nc2nccs2)c(O)c1 | -92.5% (active)
S=c1[nH]nc(-c2cccs2)n1/N=C/c1cccs1 | 0%
COc1ccc(-c2cnc3c(c2)C(=O)N([C@H](C)CO)C[C@@H](C)[C@H](CN(C)Cc2ccccc2)O3)cc1 | -12.8%
O=Nc1c(O)cc(O)c2ccccc12 | -6.15%
CC(C)n1ncc2c(C(=O)N3CCN(Cc4cccs4)CC3)cc(C3CC3)nc21 | -9.59%
C[C@@H]1CN([C@H](C)CO)C(=O)c2cc(Br)cnc2O[C@@H]1CN(C)Cc1cncnc1 | -16.6%
O=C(COc1cc2oc(=O)c3c(c2cc1Cl)CCC3)NCCCN1CCOCC1 | -65.9% (active)
COc1ccc(NC(=O)CCNC(=O)Cn2cnc3sc4c(c3c2=O)CCCC4)cc1OC | 0.477%
Cc1cccc(C)c1Cn1c(C)c(C(=O)NCc2cccc(Cl)c2)sc1=O | -20%
O=[N+]([O-])c1cccc(S(=O)(=O)NCc2ccccn2)c1 | 1.03%
CCN(CC)CCOc1ccc2c(c1)C(=NNC(=O)c1ccccn1)c1cc(OCCN(CC)CC)ccc1-2 | -70.2% (active)
Cc1ccccc1-c1csc(C(O)c2cccc(Cl)c2)n1 (stereo not given) | 3.42%
NC(=O)NC(CC(=O)NNC(=O)c1ccccn1)c1ccc(Cl)cc1 (stereo not given) | -76% (active)
COc1cccc(NC(=O)CN(C)C(=O)c2cc(Cl)nc3ccccc23)c1 | -3.92%
Cc1ccccc1OCCC(=O)Nc1c(C)n(C)n(-c2ccccc2)c1=O | -0.0402%
COc1ccc(Cc2nnc(SCC(=O)Nc3ccc(C)c(Cl)c3)[nH]c2=O)cc1 | -19.5%
CSc1ccc(CN2CCC2(C)C(=O)NCc2ccccc2Br)cc1 (stereo not given) | -8.98%
Nc1cccc(-c2cncc(N3CCN(Cc4ccccn4)CC3)n2)c1 | 1.71%
Cc1n[nH]c(=O)nc1N/N=C/c1cccs1 | -89.5% (active)
Cc1ccc(C(=O)O)cc1NC(=O)c1ccc(Cn2nc(C)c(Cl)c2C)o1 | 0%
Cc1nc2c(OCc3cccc(Cl)c3)cccn2c1N(C)CC1CC1 | -6.06%
Cc1ccc(S(=O)(=O)N2C[C@H]3n4c(=O)ccc(=O)n4C[C@H](OC(=O)NC4CCCC4)[C@@]3(O)C2)cc1 | 2.31%
Cc1cccc(-n2cnc(C(=O)Nc3cccnc3)c2)n1 | 3.1%

SMILES | activity change
COC(=O)[C@]12CCCCC=C1N(CCC1=CCCCC1)C(=O)[C@H](CC(=O)N1CCSCC1)C2 | -7.56%
COc1ccccc1CNc1nc(Nc2ccccc2Cl)c2sccc2n1 | -5.37%
O=C(CN1C(=O)C2C3C=CC(C3)C2C1=O)Nc1nc(-c2ccccn2)cs1 (stereo not given) | -80.4% (active)
CC(O)(c1cccc(F)c1)c1nc(-c2ccc3c(c2)OCO3)cs1 (stereo not given) | 0.33%
Oc1ccc2ccccc2c1N=Nc1nccs1 | -93.9% (active)
CCCCN(C=O)c1c(CC)nc2c(OCCC3CCCCC3)cccn12 | -11%
O=C(OCC(=O)N1CCCCCC1)c1ccc(Cl)nc1 | -1.48%
O=C(OCC(=O)N1CCCC1)c1ccc(Cl)nc1 | 2.13%
Cc1ccc(OCCOCCOc2ccc(Br)cc2/C=N\NC(=O)c2ccncc2)cc1 | -10.2%
COc1cc(NC(=O)c2cc(-c3ccc(F)cc3OC(C)C)n[nH]2)cc(OC)c1OC | -4.63%
Cc1ccc(CN2CCN(c3ncccn3)CC2)c(C)c1 | -0.239%
Oc1ccc(/C=N/Nc2ccc(C(F)(F)F)cn2)cc1O | -14%
CCOC(=O)c1cc(-c2sc(NC(=O)c3ccccc3)nc2C)n(Cc2ccccc2)n1 | 0.44%
CC(C)c1cccc(C(C)C)c1Nc1cn[nH]c1 | -13.7%
Cc1ccc(C(=O)Nc2ccc3c(c2)OCO3)cc1S(=O)(=O)N1CCCCC1 | -66.6% (active)
Fc1cccc(Cc2c(-c3ccc(Cl)cc3)nc3ccc(Cl)cn23)c1 | 0%
COc1ccc(/C=N\NC(=O)c2sc(N)nc2C)cc1OC | -68.1% (active)
Cc1ccc(S(=O)(=O)N2CCC(=O)N([C@H](COCc3ccccc3)C(C)C)CC2)cc1 | 3.58%
CC1CCN(S(=O)(=O)c2nnc(NC(=O)COc3ccccc3F)s2)CC1 | 1.46%
O=C(CSc1cccc2cccnc12)N/N=C/c1cccnc1 | -93.9% (active)
CCOC(=O)N1CCN(C(=O)C[C@@H]2C[C@@]3(C(=O)OC)CCCCC=C3N(CCC3=CCCCC3)C2=O)CC1 | -2.03%
O=C1CC[C@@H](C(=O)N2CSC[C@@H]2C(=O)Nc2ccc(C(F)(F)F)cc2)N1 | 2.94%
CCCCCCCN=C(C)c1ccccc1O | 2.02%

SMILES | activity change
Cc1ccsc1C(=O)N/N=C/c1ccc([N+](=O)[O-])cc1 | -4.19%
CC(C)C[C@@H](COCc1ccc(Cl)cc1)N1CCN(C(=O)c2ccc(Cl)cc2Cl)CCC1=O | 0%
CC(=O)Nc1cc(-c2ccccc2N(C)C)cn2c(-c3ccc(F)c(Cl)c3)cnc12 | -22.9%
COc1cccc(-c2cc3nc(NCCOc4ccccc4Cl)n(C)c(=O)c3s2)c1 | 3.25%
COc1ccc(Br)cc1/C=N/Nc1ccc(Cl)c(C(=O)O)c1 | -2.31%
C[C@@H]1CN([C@@H](C)CO)C(=O)CCCn2nncc2CO[C@H]1CN(C)C(=O)Nc1ccc(C(F)(F)F)cc1 | -18.9%
CCCCN1C[C@H](c2ccc(Br)cc2)[C@@H](CC(=O)Nc2ccc(Br)cc2)C1=O | -4.21%
O=[N+]([O-])c1ccc2nc(-c3ccccn3)[nH]c2c1 | -90.6% (active)
Cc1nc2c(OCc3ccc(Cl)cc3)cccn2c1N(C)Cc1cccs1 | -7.51%
CC1(C(=O)NS(=O)(=O)c2ccc3ccccc3c2)CCN1C(=O)C1(c2ccc(Cl)cc2)CCC1 (stereo not given) | -4.19%
COc1ccc(Cc2nnc(SC)[nH]c2=O)cc1 | 0.0747%
COc1ccc(NC(=O)CCC(=O)Nc2cc(OC)c(NC(=O)c3ccco3)cc2OC)c(OC)c1 | -87.4% (active)
Cc1cc([N+](=O)[O-])c(N2CCC[C@@H]2C(=O)O)c([N+](=O)[O-])c1 | 4.03%
COC(=O)[C@@]12C[C@@H](CC(=O)NCCCCc3ccccc3)C(=O)N(Cc3ccccc3)C1=CCC(C)(C)C2 | -0.75%
NC(=O)N/N=C\c1cccs1 | -12.4%
O=C(Nc1ccc2c(c1)OCCO2)C(C1CC1)N1CCC(Cc2ccccc2)CC1 (stereo not given) | -10.3%
CC1(C(=O)NCc2ccc3c(c2)OCO3)CCN1C(=O)Cc1cccc2ccccc12 (stereo not given) | -3.05%
COCOCCn1cc(CN2CCS(=O)(=O)N(Cc3ccc(-c4ccc(OC)cc4)cc3)C(CC(C)C)C2=O)nn1 (stereo not given) | -1.08%
COc1ccc(C=C2CCC3C(CCCC34OCCO4)C2=O)cc1 (stereo not given) | -0.25%
CCc1nc2c(OCc3ccc(Cl)cc3Cl)cccn2c1N(C)C(=O)C(C)C | -14.5%
CCN(CC)C(=O)CSc1nc2ccccc2o1 | 4.11%
